# Test results reported in PubChem BioAssay (EPA / NIEHS).
# Several values for one entry are separate records, joined by “and”; a condition that tells them apart may be missing. Identical values can stand only once. Inconclusive results are not listed. A structure can be active in one record and inactive in another. Activity calls are given as the source filed them. How the source made its calls: active means hit-call score of the fitted dose curve at least 0.9, where 1 is the maximum; inconclusive means response in the unintended direction; inactive means score below 0.9.
# How the values were obtained:
# [1] = target: rat Serotonin Transporter (SERT), Slc6a4 (gene 25553) (UniProt P31652); test: NVS_TR_rSERT: NovaScreen (NVS) Transporter Assay for rat Serotonin Transporter (SERT) (AID 2283375)
# Method: (§1) NVS_TR_rSERT is a biochemical, single-readout assay that uses extracted gene-proteins from Rat forebrain membranes in a tissue-based cell-free assay. Measurements were taken 1 hour after chemical dosing in a 96-well plate.NVS_TR_rSERT is one of one assay component(s) measured or calculated from the NVS_TR_rSERT assay. It is designed to make measurements of radioligand binding, a form of binding reporter, as detected with scintillation counting signals by Filter-based radiodetection technology.Data from the assay component NVS_TR_rSERT was analyzed into 1 assay endpoint. This assay endpoint, NVS_TR_rSERT, was analyzed in the positive analysis fitting direction relative to DMSO as the negative control and baseline of activity. Using a type of binding reporter, loss-of-signal activity can be used to understand changes in the binding as they relate to the gene Slc6a4. Furthermore, this assay endpoint can be referred to as a primary readout, because the performed assay has only produced 1 assay endpoint. To generalize the intended target to other relatable targets, this assay endpoint is annotated to the transporter intended target family, where the subfamily is neurotransmitter transporter.
# (§2) Binding assays used specific radioligands (tritiated, iodinated) with non-radioactive competitive displacement ligands in agonist or antagonist protocols (as indicated) and various reference compounds and inhibitors to titrate specific binding to receptors and transporters. Most enzyme assays (CYPs, kinases, phosphatases, proteases, HDACs) used recombinant protein and specific substrates (fluorescence mostly, some colorimetric and radioactive) and inhibitors, followed by a biochemical separation of substrate and product. All assays for the biochemical HTS were initially run in duplicate at a single concentration (10 uM for CYP450 assays and 25 uM for all others). […] Each assay was run with positive and negative controls, and concurrent controls on every plate. The follow-up (secondary) screen tested active chemical-pairs in concentration series, as well as a few additional assays not tested in the primary screen, some selected negative inactives, and several cases re-run in the concentration series for confirmatory purposes.
# [2] = target: Norway rat Vesicular Monoamine Transporter (VMAT2), neurotransmitter transporter, Slc18a2 (gene 25549) (UniProt Q01827); test: NVS_TR_rVMAT2: NovaScreen (NVS) Transporter Assay for Norway rat Vesicular Monoamine Transporter (VMAT2), neurotransmitter transporter (AID 2283376);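 further: actives lower the bound radioligand signal below the DMSO level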
# Method: as §1, with “NVS_TR_rVMAT2” for “NVS_TR_rSERT”, “forebrain” for “forebrain membranes”, “plate.NVS_TR_rVMAT2” for “plate.NVS_TR_rSERT”, “NVS_TR_rVMAT2,” for “NVS_TR_rSERT,”, “Slc18a2.” for “Slc6a4.”, “vesicular” for “neurotransmitter”
# as §2
# [3] = target: Retinoic acid receptor RXR-alpha (Homo sapiens) (UniProt P19793); test: OT_NURR1_NURR1RXRa_0480: Odyssey Thera (OT) 8-hour HEK293T Protein Complementation Assay for Nurr1/retinoid X receptor (RXR) (AID 2283385)
# Method in brief: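 HEK293T cells expressing Nurr1 and RXRα fused to reporter fragments (protein-fragment complementation); fluorescence measured 8 h after dosing. Gain of signal fitted relative to DMSO.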
# [4] = target: Retinoic acid receptor RXR-alpha (Homo sapiens) (UniProt P19793); test: OT_NURR1_NURR1RXRa_1440: Odyssey Thera (OT) 24-hour HEK293T Protein Complementation Assay for Nurr1/retinoid X receptor (RXR) (AID 2283386)
# Method in brief: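 HEK293T protein-fragment complementation of Nurr1 and RXRα fused to reporter fragments; compounds 24 h. Fluorescence gain from reconstituted reporter fitted versus DMSO.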
# [5] = target: human Norepinephrine Transporter (NET), SLC6A2 (gene 6530) (UniProt P23975); test: NVS_TR_hNET: NovaScreen (NVS) Transporter Assay for human Norepinephrine Transporter (NET) (AID 2283377);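 on AC50: displacement of radioligand from human NET seen as loss of scintillation signal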
# Method in brief: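 Cell-free radioligand binding using CHO-derived membrane protein expressing human NET, read by filter scintillation counting 1 h after dosing; loss of signal vs DMSO. Initial duplicate screen at 25 uM, actives retested in concentration series.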
# [6] = target: Bile acid receptor (Homo sapiens) (UniProt Q96RI1); test: OT_FXR_FXRSRC1_0480: Odyssey Thera (OT) 8-hour HEK293T Protein-Complementation Assay for Farnesoid X receptor/SRC-1 Co-activator (AID 2283383)
# Method in brief: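 HEK293T protein-fragment complementation assay: FXR and SRC-1 coactivator are fused to reporter fragments, and their interaction restores a fluorescent reporter. Readout was taken 8 h after dosing, with gain of signal fit relative to DMSO.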
# [7] = target: Estrogen receptor (Homo sapiens) (UniProt P03372); test: OT_ERa_GFPERaERE_0120: Odyssey Thera (OT) 2-hour HeLa Transcription Induction Assay for Estrogen Receptor (AID 2283382)
# Method in brief: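 HeLa cells were dosed for 2 h, then GFP reporter induction was quantified by fluorescence microscopy with high-content image analysis. Gain of signal fitted against DMSO baseline.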
# [8] = target: mouse Estrogen Receptor alpha (Era), Esr1 (gene 13982) (UniProt P19785); test: NVS_NR_mERa: NovaScreen (NVS) Nuclear Receptor Binding Assay for mouse Estrogen Receptor alpha (Era) (AID 2283378);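 further: hit means loss of bound radioligand signal relative to DMSO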
# Method: NVS_NR_mERa is a biochemical, single-readout assay that uses extracted gene-proteins in a cell-free assay. Measurements were taken 18 hours after chemical dosing in a 96-well plate.NVS_NR_mERa is one of one assay component(s) measured or calculated from the NVS_NR_mERa assay. It is designed to make measurements of radioligand binding, a form of binding reporter, as detected with scintillation counting signals by Filter-based radiodetection technology.Data from the assay component NVS_NR_mERa was analyzed into 1 assay endpoint. This assay endpoint, NVS_NR_mERa, was analyzed in the positive analysis fitting direction relative to DMSO as the negative control and baseline of activity. Using a type of binding reporter, loss-of-signal activity can be used to understand changes in the binding as they relate to the gene Esr1. Furthermore, this assay endpoint can be referred to as a primary readout, because the performed assay has only produced 1 assay endpoint. To generalize the intended target to other relatable targets, this assay endpoint is annotated to the nuclear receptor intended target family, where the subfamily is steroidal.
# as §2
# [9] = target: Agonist Androgen Response Element (ARE), AR (gene 367) (UniProt P10275); test: OT_AR_ARELUC_AG_1440: Odyssey Thera (OT) 24-hour CHO-K1 Luciferase Assay for Agonist Androgen Response Element (ARE) (AID 2283379)
# Method in brief: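 CHO-K1 cells carrying an ARE-driven luciferase reporter were exposed to compounds for 24 h. Luminescence was then read after adding a D-luciferin/ATP mix, and activity was scored as a gain in signal over DMSO vehicle.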
# [10] = target: Estrogen receptor beta (Homo sapiens) (UniProt Q92731); test: OT_ER_ERbERb_1440: Odyssey Thera (OT) 24-hour HEK293T Protein-Complementation Assay for Estrogen Receptor-beta/-beta Homodimer (AID 2283380);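 further: scored as signal increase over DMSO baseline for both agonists and antagonists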
# Method in brief: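 HEK293T cells stably expressing ER beta LBD (aa 310-547) homodimer fragment-complementation reporter, dosed 24 h. Cells formaldehyde-fixed, Draq5-stained; gain in nuclear (agonist) or nuclear plus cytoplasmic (antagonist) fluorescence versus DMSO read by laser scanning cytometry.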
# Chain of Bile acid receptor (Homo sapiens) (Q96RI1 whole entry, looked up, the tested form may be a part): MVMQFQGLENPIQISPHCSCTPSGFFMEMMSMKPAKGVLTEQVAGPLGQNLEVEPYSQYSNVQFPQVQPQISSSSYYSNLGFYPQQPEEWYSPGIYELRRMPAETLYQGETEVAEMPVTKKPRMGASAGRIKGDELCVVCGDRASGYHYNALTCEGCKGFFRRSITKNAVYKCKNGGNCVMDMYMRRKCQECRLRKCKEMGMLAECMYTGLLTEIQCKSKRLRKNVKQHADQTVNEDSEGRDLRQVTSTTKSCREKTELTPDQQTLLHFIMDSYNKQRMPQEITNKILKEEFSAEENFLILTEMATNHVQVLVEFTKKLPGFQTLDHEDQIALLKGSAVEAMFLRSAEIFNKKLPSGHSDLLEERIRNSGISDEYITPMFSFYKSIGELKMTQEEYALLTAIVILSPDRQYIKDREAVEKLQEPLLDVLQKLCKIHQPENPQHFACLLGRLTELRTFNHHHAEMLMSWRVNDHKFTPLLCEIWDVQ
# Chain of rat Serotonin Transporter (SERT), Slc6a4 (gene 25553) (P31652 whole entry, looked up): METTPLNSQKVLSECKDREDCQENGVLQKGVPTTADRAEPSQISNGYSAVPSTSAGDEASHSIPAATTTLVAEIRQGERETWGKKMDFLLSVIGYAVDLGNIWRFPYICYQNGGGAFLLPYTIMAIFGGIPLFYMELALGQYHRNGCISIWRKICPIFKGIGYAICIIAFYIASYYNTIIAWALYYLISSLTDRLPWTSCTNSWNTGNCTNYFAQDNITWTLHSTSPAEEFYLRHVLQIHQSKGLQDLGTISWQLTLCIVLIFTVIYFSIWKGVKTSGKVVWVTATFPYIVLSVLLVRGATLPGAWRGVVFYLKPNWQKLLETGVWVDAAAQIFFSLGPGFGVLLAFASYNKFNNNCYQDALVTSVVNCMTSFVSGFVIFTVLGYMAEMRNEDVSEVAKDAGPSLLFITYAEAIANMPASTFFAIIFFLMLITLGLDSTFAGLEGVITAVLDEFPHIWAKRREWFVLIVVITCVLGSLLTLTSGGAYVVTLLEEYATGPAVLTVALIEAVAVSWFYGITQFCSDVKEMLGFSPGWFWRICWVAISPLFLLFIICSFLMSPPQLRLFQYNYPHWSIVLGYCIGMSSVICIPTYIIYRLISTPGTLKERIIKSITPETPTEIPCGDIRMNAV
# Chain of Estrogen receptor beta (Homo sapiens) (Q92731 whole entry, looked up, the tested form may be a part): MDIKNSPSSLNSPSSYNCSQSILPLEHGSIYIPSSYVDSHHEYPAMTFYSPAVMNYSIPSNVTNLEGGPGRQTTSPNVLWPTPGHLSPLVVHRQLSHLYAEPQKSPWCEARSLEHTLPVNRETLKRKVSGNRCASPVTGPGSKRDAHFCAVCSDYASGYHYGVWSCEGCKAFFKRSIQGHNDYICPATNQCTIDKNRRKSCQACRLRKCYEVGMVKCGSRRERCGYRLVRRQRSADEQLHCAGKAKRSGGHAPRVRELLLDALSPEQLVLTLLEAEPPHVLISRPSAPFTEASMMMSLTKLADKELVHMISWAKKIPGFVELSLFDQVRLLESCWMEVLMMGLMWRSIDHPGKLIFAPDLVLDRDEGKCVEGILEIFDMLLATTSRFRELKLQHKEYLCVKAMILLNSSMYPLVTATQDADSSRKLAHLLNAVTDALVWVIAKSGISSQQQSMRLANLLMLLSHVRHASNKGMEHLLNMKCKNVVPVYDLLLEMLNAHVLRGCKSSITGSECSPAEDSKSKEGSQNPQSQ
# Chain of Norway rat Vesicular Monoamine Transporter (VMAT2), neurotransmitter transporter, Slc18a2 (gene 25549) (Q01827 whole entry, looked up): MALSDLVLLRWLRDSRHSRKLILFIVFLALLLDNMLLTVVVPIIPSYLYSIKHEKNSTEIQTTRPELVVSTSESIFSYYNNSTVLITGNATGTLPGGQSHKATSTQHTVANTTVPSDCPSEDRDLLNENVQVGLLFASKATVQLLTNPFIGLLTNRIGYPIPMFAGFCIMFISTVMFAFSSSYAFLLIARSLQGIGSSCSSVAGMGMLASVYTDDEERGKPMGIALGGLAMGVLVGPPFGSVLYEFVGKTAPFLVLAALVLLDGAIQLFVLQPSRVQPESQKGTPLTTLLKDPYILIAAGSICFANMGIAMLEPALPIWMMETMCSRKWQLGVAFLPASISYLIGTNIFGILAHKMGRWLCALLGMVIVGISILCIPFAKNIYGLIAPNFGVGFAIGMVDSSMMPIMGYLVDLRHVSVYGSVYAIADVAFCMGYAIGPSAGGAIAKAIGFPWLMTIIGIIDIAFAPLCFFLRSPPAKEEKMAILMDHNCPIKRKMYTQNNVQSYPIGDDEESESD
# Chain of Retinoic acid receptor RXR-alpha (Homo sapiens) (P19793 whole entry, looked up, the tested form may be a part): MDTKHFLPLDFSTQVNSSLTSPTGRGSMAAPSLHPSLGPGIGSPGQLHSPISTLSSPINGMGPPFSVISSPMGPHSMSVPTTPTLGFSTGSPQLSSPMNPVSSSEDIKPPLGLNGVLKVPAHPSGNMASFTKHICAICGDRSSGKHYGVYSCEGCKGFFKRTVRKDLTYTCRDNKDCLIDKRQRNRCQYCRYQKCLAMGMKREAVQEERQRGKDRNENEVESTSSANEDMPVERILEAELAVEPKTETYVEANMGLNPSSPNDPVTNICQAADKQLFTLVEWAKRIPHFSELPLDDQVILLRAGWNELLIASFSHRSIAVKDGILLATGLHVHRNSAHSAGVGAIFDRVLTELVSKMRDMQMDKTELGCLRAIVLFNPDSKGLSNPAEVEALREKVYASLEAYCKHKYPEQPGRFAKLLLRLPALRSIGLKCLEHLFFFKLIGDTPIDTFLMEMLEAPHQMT
# Chain of mouse Estrogen Receptor alpha (Era), Esr1 (gene 13982) (P19785 whole entry, looked up): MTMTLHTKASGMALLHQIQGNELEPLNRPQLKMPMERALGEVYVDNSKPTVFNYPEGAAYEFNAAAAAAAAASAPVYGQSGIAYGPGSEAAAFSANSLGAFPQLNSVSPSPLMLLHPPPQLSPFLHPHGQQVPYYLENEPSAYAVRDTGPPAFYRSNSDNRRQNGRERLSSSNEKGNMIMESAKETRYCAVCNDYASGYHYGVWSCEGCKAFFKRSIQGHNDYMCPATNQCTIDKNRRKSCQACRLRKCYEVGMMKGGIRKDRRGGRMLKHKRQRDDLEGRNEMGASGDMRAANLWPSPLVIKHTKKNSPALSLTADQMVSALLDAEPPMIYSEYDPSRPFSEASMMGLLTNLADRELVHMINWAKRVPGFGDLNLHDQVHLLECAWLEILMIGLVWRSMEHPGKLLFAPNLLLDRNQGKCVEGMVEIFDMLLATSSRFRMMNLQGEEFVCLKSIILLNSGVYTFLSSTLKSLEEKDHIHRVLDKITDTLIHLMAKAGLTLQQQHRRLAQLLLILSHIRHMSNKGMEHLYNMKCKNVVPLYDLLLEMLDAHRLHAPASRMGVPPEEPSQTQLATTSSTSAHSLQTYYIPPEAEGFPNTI
# Chain of Agonist Androgen Response Element (ARE), AR (gene 367) (P10275 whole entry, looked up): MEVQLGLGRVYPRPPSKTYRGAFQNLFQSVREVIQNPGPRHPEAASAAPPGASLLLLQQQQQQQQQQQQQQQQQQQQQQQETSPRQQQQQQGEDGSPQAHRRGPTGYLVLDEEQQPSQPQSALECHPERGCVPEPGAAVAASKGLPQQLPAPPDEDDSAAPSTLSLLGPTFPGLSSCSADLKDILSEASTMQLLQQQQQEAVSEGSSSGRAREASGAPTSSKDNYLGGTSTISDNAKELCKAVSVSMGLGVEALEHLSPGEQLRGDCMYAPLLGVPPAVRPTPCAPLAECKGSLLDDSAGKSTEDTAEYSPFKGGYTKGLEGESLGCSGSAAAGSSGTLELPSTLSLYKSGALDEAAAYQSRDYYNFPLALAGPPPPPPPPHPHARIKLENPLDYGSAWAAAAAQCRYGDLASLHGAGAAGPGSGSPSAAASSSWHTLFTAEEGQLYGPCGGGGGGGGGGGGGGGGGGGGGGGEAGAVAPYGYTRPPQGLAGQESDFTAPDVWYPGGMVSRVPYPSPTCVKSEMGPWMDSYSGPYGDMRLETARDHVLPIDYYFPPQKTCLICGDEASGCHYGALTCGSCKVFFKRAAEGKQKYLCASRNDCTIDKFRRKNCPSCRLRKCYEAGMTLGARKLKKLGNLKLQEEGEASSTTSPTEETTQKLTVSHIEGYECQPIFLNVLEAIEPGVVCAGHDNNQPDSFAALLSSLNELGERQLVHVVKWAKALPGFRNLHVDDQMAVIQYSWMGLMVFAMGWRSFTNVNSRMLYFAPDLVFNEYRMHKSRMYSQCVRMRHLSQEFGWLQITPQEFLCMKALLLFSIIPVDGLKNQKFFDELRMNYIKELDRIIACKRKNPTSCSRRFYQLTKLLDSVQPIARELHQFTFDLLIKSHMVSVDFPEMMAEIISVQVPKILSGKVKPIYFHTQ
# Chain of human Norepinephrine Transporter (NET), SLC6A2 (gene 6530) (P23975 whole entry, looked up): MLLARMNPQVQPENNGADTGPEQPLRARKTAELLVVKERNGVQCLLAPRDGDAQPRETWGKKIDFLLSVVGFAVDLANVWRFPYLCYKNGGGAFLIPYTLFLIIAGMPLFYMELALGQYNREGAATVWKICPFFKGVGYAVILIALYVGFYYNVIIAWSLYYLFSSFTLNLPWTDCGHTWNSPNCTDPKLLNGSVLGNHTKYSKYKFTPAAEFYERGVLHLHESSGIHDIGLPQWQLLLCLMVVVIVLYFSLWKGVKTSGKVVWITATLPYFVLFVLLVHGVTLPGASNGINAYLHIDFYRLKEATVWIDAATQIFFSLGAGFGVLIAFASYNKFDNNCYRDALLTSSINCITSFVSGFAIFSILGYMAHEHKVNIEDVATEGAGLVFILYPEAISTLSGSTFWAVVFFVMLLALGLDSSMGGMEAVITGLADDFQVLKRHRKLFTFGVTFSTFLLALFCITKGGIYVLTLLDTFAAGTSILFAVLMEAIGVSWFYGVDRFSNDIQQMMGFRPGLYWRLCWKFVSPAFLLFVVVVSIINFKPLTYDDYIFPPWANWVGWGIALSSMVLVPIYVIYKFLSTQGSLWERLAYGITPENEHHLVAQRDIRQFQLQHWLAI
smiles,measurement,setting,value
COC(=O)c1ccccc1N,outcome,[1],inactive
same,outcome,[2],inactive
same,outcome,[3],inactive
same,outcome,[4],inactive
O=C(N[C@H](c1ccccc1)[C@@H]1CN2CCC1CC2)c1c(Cl)ccc(C(F)(F)F)c1Cl,AC50,[1],0.359 µM (active)
same,AC50,[5],13.3 µM (active)
same,outcome,[6],inactive
O=C(Oc1ccc(Br)cc1)N1CCN2CCC1CC2,AC50,[1],1.01 µM (active)
same,AC50,[5],12.8 µM (active)
same,outcome,[7],inactive
same,outcome,[3],inactive
same,outcome,[4],inactive
CCCCCOC(=O)c1ccccc1C(=O)OCCCCC,outcome,[8],inactive
same,AC50,[7],12.1 µM (active)
same,outcome,[3],inactive
same,outcome,[4],inactive
Cc1cc(N=Nc2ccccc2C)ccc1N,AC50,[5],12.4 µM (active)
same,outcome,[6],inactive
same,outcome,[3],inactive
same,outcome,[4],inactive
Nc1ccc([N+](=O)[O-])cc1,outcome,[5],inactive
same,outcome,[9],inactive
same,outcome,[3],inactive
same,AC50,[4],26.9 µM (active)
same,outcome,[4],inactive
Nc1ccc(N=Nc2ccccc2)cc1,AC50,[5],9.76 µM (active)
same,outcome,[8],inactive
same,AC50,[10],35.6 µM (active)
same,outcome,[7],inactive
same,outcome,[6],inactive
same,outcome,[3],inactive
C=CCc1ccc2c(c1)OCO2,outcome,[2],inactive
same,outcome,[3],inactive
same,outcome,[4],inactive
CN(C)[C@@H]1C(=O)C(C(N)=O)=C(O)[C@@]2(O)C(=O)C3=C(O)c4c(O)cccc4[C@@](C)(O)[C@H]3C[C@@H]12,outcome,[5],inactive
same,outcome,[6],inactive
same,outcome,[3],inactive
same,outcome,[4],inactive
O=C(Nc1ccccc1)c1ccccc1I,AC50,[5],11.2 µM (active)
same,outcome,[10],inactive
same,outcome,[7],inactive
same,outcome,[3],inactive
C[C@]12C=CC3=C4CCC(=O)C=C4CC[C@H]3[C@@H]1CC[C@@H]2O,AC50,[1],5.68 µM (active)
same,AC50,[2],13.3 µM (active)
same,AC50,[8],3.65 µM (active) and 4.59 µM (active) and 7.64 µM (active)
same,outcome,[8],inactive
same,AC50,[9],210 nM (active) and 213 nM (active) and 2.53 nM (active)
same,outcome,[10],inactive
same,AC50,[6],12.7 µM (active) and 14.2 µM (active) and 12.3 µM (active)
same,outcome,[6],inactive
same,AC50,[3],14.3 µM (active)
same,outcome,[3],inactive
same,AC50,[4],12 µM (active) and 12.5 µM (active) and 12.6 µM (active)
same,outcome,[4],inactive
CC(C)(OOC(C)(C)c1ccccc1)c1ccccc1,outcome,[2],inactive
same,outcome,[9],inactive
same,AC50,[6],58.3 µM (active)
same,AC50,[3],77.4 µM (active) and 93.2 µM (active)
same,AC50,[4],78.3 µM (active) and 78.5 µM (active)
CCOC(=O)[C@]1(c2ccccc2)Oc2ccccc2[C@@H]1N,AC50,[1],1.23 µM (active)
same,AC50,[5],1.56 µM (active)
same,outcome,[10],inactive
same,outcome,[6],inactive
CCC[CH2][Sn]([Cl])([CH2]CCC)[CH2]CCC,AC50,[1],8.54 µM (active)
same,AC50,[5],0.361 µM (active)
same,outcome,[8],inactive
same,outcome,[7],inactive
same,outcome,[6],inactive
same,outcome,[3],inactive
same,outcome,[4],inactive
